Values joined by “and” are separate entries in the source; they are usually repeats but may differ in a detail not shown here. Identical values can stand only once. The campaign covered roughly 5,500 compounds. About 2,000 (36%) were called active. Not shown: some 18% with an inconclusive outcome. The list shows a part of the results. Values without a mark were called inactive. Cut-off read from the data, not from the text of the source: active = normalized growth mostly below about 0.91 (no sharp cut-off); inconclusive = no clear call, values can overlap the other calls; inactive = mostly above about 0.92.
Assay: chemical genetic growth profiling, strain panel (AID 1159580);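 note: tested at 20 µM; growth read once vehicle control cultures reached saturation at 30 °C; 1 = growth at the plate median or of vehicle wells; lower values mean less growth of the strain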
Details: S. cerevisiae deletion strains, growth OD

Cc1c(Cl)cccc1Nc1ccccc1C(=O)O
normalized growth (locus YAL021C, strain ccr4, hits give low values): 0.863 (active) | normalized growth (locus YAL026C, strain drs2, hits give low values): 0.805 (active) | normalized growth (locus YAL030W, strain snc1, hits give low values): 0.842 (active) | normalized growth (locus YBL061C, strain skt5, hits give low values): 0.81 (active) | normalized growth (locus YBR009C, strain hhf1, hits give low values): 0.82 (active) | normalized growth (locus YBR021W, strain FUR4, hits give low values): 0.74 (active) | normalized growth (locus YBR023C, strain chs3, hits give low values): 0.801 (active) | normalized growth (locus YBR171W, strain sec66, hits give low values): 0.729 (active) | normalized growth (locus YBR229C, strain ROT2, hits give low values): 0.848 (active) | normalized growth (locus YBR231C, strain swc5, hits give low values): 0.825 (active) | normalized growth (locus YBR279W, strain paf1, hits give low values): 0.839 (active) | normalized growth (locus YCL011C, strain gbp2, hits give low values): 0.83 (active) | normalized growth (locus YCL016C, strain dcc1, hits give low values): 0.827 (active) | normalized growth (locus YCL029C, strain bik1, hits give low values): 0.812 (active) | normalized growth (locus YCL061C, strain MRC1, hits give low values): 0.842 (active) | normalized growth (locus YCL069W, strain vba3, hits give low values): 0.815 (active) | normalized growth (locus YCR088W, strain abp1, hits give low values): 0.812 (active) | normalized growth (locus YDL005C, strain med2, hits give low values): 0.865 (active) | normalized growth (locus YDL035C, strain GPR1, hits give low values): 0.848 (active) | normalized growth (locus YDL040C, strain nat1, hits give low values): 0.83 (active) | normalized growth (locus YDL074C, strain BRE1, hits give low values): 0.75 (active) | normalized growth (locus YDL101C, strain DUN1, hits give low values): 0.929 | normalized growth (locus YDL134C, strain PPH21, hits give low values): 0.817 (active) | normalized growth (locus YDL185W, strain tfp1, hits give low values): 0.956 | normalized growth (locus YDL192W, strain arf1, hits give low values): 0.796 (active) | normalized growth (locus YDR001C, strain nth1, hits give low values): 0.804 (active) | normalized growth (locus YDR069C, strain doa4, hits give low values): 0.897 (active) | normalized growth (locus YDR101C, strain arx1, hits give low values): 0.835 (active) | normalized growth (locus YDR137W, strain rgp1, hits give low values): 0.464 (active) | normalized growth (locus YDR150W, strain NUM1, hits give low values): 0.836 (active) | normalized growth (locus YDR159W, strain sac3, hits give low values): 0.615 (active) | normalized growth (locus YDR162C, strain NBP2, hits give low values): 0.709 (active) | normalized growth (locus YDR195W, strain ref2): 1.15 [resistant] (active) | normalized growth (locus YDR297W, strain sur2, hits give low values): 0.835 (active) | normalized growth (locus YDR318W, strain mcm21, hits give low values): 0.793 (active) | normalized growth (locus YDR334W, strain swr1, hits give low values): 0.812 (active) | normalized growth (locus YDR335W, strain msn5, hits give low values): 0.836 (active) | normalized growth (locus YDR388W, hits give low values): 0.79 (active) | normalized growth (locus YDR392W, strain spt3, hits give low values): 0.225 (active) | normalized growth (locus YDR502C, strain sam2, hits give low values): 0.802 (active) | normalized growth (locus YEL003W, strain gim4, hits give low values): 0.839 (active) | normalized growth (locus YEL037C, strain rad23, hits give low values): 0.836 (active) | normalized growth (locus YEL061C, strain CIN8 (second series), hits give low values): 0.819 (active) | normalized growth (locus YEL061C, strain CIN8, hits give low values): 0.855 (active) | normalized growth (locus YER015W, strain faa2, hits give low values): 0.848 (active) | normalized growth (locus YER016W, strain bim1, hits give low values): 0.856 (active) | normalized growth (locus YER110C, hits give low values): 0.769 (active) | normalized growth (locus YER111C, strain swi4, hits give low values): 0.831 (active) | normalized growth (locus YER155C, strain BEM2 (second series), hits give low values): 0.595 (active) | normalized growth (locus YER155C, strain BEM2, hits give low values): 0.684 (active) | normalized growth (locus YER167W, strain BCK2, hits give low values): 0.812 (active) | normalized growth (locus YFR010W, strain ubp6, hits give low values): 0.876 (active) | normalized growth (locus YGL078C, strain dbp3, hits give low values): 0.958 | normalized growth (locus YGL086W, strain mad1, hits give low values): 0.815 (active) | normalized growth (locus YGL167C, strain pmr1, hits give low values): 0.757 (active) | normalized growth (locus YGL173C, strain kem1, hits give low values): 0.819 (active) | normalized growth (locus YGL227W, strain vid30, hits give low values): 0.808 (active) | normalized growth (locus YGL240W, strain doc1, hits give low values): 0.791 (active) | normalized growth (locus YGL248W, strain PDE1, hits give low values): 0.841 (active) | normalized growth (locus YGL253W, strain hxk2, hits give low values): 0.706 (active) | normalized growth (locus YGR078C, strain PAC10, hits give low values): 0.814 (active) | normalized growth (locus YGR135W, strain pre9, hits give low values): 0.792 (active) | normalized growth (locus YGR252W, strain gcn5, hits give low values): 0.609 (active) | normalized growth (locus YHR013C, strain ard1, hits give low values): 0.854 | normalized growth (locus YHR027C, strain rpn1, hits give low values): 0.843 (active) | normalized growth (locus YHR030C, strain SLT2, hits give low values): 0.827 (active) and 0.555 (active) | normalized growth (locus YHR079C, strain IRE1 (second series), hits give low values): 0.793 (active) | normalized growth (locus YHR079C, strain IRE1, hits give low values): 0.633 (active) | normalized growth (locus YHR094C, strain hxt1, hits give low values): 0.796 (active) | normalized growth (locus YHR129C, strain ARP1, hits give low values): 0.837 (active) | normalized growth (locus YHR142W, strain chs7, hits give low values): 0.586 (active) | normalized growth (locus YHR200W, strain rpn10, hits give low values): 0.789 (active) | normalized growth (locus YIL066C, strain RNR3, hits give low values): 0.839 (active) | normalized growth (locus YIL073C, strain SPO22, hits give low values): 0.776 | normalized growth (locus YIL125W, strain kgd1, hits give low values): 0.966 | normalized growth (locus YIR030C, strain dcg1, hits give low values): 0.792 (active) | normalized growth (locus YJL092W, strain hpr5, hits give low values): 0.814 (active) | normalized growth (locus YJL095W, strain BCK1 (second series), hits give low values): 0.828 (active) | normalized growth (locus YJL095W, strain BCK1, hits give low values): 0.594 (active) and 0.648 (active) | normalized growth (locus YJL115W, strain asf1, hits give low values): 0.854 (active) | normalized growth (locus YJL129C, strain trk1, hits give low values): 0.442 (active) | normalized growth (locus YJL134W, strain LCB3, hits give low values): 0.842 (active) | normalized growth (locus YJL154C, strain vps35, hits give low values): 0.845 (active) | normalized growth (locus YJL164C, strain tpk1, hits give low values): 0.803 (active) | normalized growth (locus YJL166W, strain qcr8, hits give low values): 0.756 (active) | normalized growth (locus YJL168C, strain set2, hits give low values): 0.797 (active) | normalized growth (locus YJL187C, strain SWE1 (second series), hits give low values): 0.851 (active) | normalized growth (locus YJL187C, strain SWE1, hits give low values): 0.832 (active) | normalized growth (locus YJR043C, strain POL32, hits give low values): 0.867 | normalized growth (locus YJR066W, strain TOR1, hits give low values): 0.731 (active)

Source: PubChem BioAssay AID1159580 (chemical genetic matrix, 2015)
